# Only some compounds are listed: those with a hit (about 11% of all), similar ones and a draw of the others.
# PNC assembly inh: blocks assembly of the perinucleolar compartment. PC3M PTB-GFP, PNC prevalence imaging, 16 h; stronger effect = lower value. activity change (PNC), negative = inhibition, % at 10 µM. actives 3.1% (n = 140,000). AID 2417;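 active means readout at or below -70, meaning at least 70% loss of cells showing the perinucleolar compartment, a nuclear body marking cancer cells; inconclusive means readout between -30 and a set limit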
#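 Read-out is percentage of cells bearing a perinucleolar compartment, from automated 20x imaging of fixed, Hoechst-stained PC3M PTB-GFP cells. Cells were seeded 4 h, then exposed 16 h to compound (23 nl of library stock) in duplicate plates.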
# ALDH1A1 inh: blocks purified human ALDH1A1 activity; Potency, µM (series often up to 75.3 µM), usual class: inhibitors; AID 1030; Purified ALDH1A1, NADH fluorescence, propionaldehyde substrate; actives 7.3% (n = 220,000); P00352
# Target sequence (P00352 whole entry, looked up): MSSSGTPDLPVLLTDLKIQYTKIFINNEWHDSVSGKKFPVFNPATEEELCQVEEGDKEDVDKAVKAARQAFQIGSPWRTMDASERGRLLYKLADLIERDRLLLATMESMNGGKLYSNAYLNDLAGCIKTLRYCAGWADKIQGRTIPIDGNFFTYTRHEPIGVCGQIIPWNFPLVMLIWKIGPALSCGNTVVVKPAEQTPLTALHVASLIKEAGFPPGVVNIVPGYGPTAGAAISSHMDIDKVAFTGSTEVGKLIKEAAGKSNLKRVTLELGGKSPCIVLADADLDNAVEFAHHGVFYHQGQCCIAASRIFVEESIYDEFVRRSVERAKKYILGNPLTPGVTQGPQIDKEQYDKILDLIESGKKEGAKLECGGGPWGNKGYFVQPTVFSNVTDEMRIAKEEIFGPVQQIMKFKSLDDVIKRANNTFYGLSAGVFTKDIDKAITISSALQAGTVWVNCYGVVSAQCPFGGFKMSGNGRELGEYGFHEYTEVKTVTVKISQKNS
# IMPase inh: membrane-permeable compound that blocks inositol monophosphatase | CHO-M1 cells, IP1 accumulation, HTRF TR-FRET ratio | inhibition (IP1 accumulation), % at 46.1 µM | 120,000 tested, under 10 active | AID 901; active means well fitted curve in the direction sought with a large enough effect in the signal ratio, not every such curve was filed as active; inconclusive means small, poorly fitted or top-dose-only effect, or a change in a side signal; inactive means no such curve, though single readings can be large or run the other way; the % refers to the signal ratio;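 further: cells stimulated with carbachol in lithium chloride buffer; higher means more IMPase inhibition seen as more IP1 and lower FRET ratio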
#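 CHO-M1, 2000 cells/well, cultured 16–30 h; cpd up to 46 uM; carbachol (50 uM solution, stimulation buffer w/ 50 mM LiCl, pH 7.4), 30 min 37C; IP-One TR-FRET, 10 min RT; Ex 320/Em 665, 620; Hill-fit AC50.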
# HPGD inh: HPGD (human) dehydrogenase inhibition | P15428 | purified HPGD, NADH fluorescence kinetic, PGE2 substrate | Potency, µM, usual class: inhibitors | actives 4.3% (n = 150,000)
#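 20 nM HPGD preincubated 15 min at room temperature with compound in 50 mM Tris-HCl pH 8, 0.01% Tween 20. Started with 1 mM NAD+ and 30 uM prostaglandin E2; NADH fluorescence (360/450 nm) read 5 times over 30-s intervals, last minus first.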
# IMPase Li inh: IMPase inhibition in cells with lithium potentiation | CHO-M1 cells, IP1 TR-FRET (IP-One), carbachol + lithium | actives 0.35% (n = 210,000) | Potency, µM (series often up to 59.4 µM), most hits filed as inhibitors; active means well fitted inhibition curve with a large enough effect; inconclusive means small, poorly fitted or top-dose-only effect; inactive means no such curve, though single readings can be large or run the other way;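 further: IP1 builds up when IMPase is blocked and the TR-FRET signal falls; nearly all actives have a fitted effect of over 50% in size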
#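 CHO cells stably expressing M1 receptor (2000/well, cultured 16–30 h) treated 30 min at 37C with compound plus low lithium. Cytosolic IP1 by TR-FRET (665/620 ratio and 620 channel) after 10 min lysis; AC50 by Hill fit.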
# A number is an active result; n = inactive; u = inconclusive; x = no result shown; ! = a repeat was not active; [ ] = another dose, or the depositor's remark. Unless noted, the call rests on the fitted dose curve; in most records, active means well fitted inhibition curve with a large enough effect (not every such curve was filed as active); inconclusive means small, poorly fitted or top-dose-only effect, or another doubt; inactive means no such curve, though single readings can be large or run the other way.
SMILES,PNC assembly inh,ALDH1A1 inh,IMPase inh,HPGD inh,IMPase Li inh
Cc1c(C=O)c2ccccc2n1Cc1ccc(F)cc1,x,n,x,x,n
O=C1CN=C(c2ccccc2)c2cc(Br)ccc2N1Cc1cc(=O)n2ccccc2n1,-88,u,x,n,n
FC(F)(F)c1ccccc1CN1CCN(Cc2ccccc2)CC1,n,20µM,n,n,n
CN1C(=O)C(=Cc2ccc(-c3cccc(Cl)c3)o2)C(=O)N(C)C1=O,n,u,x,7.9µM,n
CCCCOC(C)=O,x,u,x,n,n
CCC(C)N1C(=O)/C(=C/c2ccc3c(c2)CCN3CCCCl)C(=O)NC1=S (configuration not stated),u,0.22µM,n,25µM,n
CC1(C)Cc2c(sc3c2C(=O)NC(c2cccnc2)N3)CO1 (configuration not stated),-101.5,u,n,u,n
COc1cc(Cc2ccc(N)c(OC)c2)ccc1N,-113,u,x,n,n
Cc1ncc([N+](=O)[O-])n1CCN=[N+]=[N-],x,n[13.5 µM],x,n,n
CC(C)=CCCC1(C)C=Cc2c(O)c3c(c(CC=C(C)C)c2O1)OC12C(CC4CC1C(C)(C)OC2(C/C=C(/C)C(=O)O)C4O)C3=O (configuration not stated),x,u,x,n,n
c1ccc(C[N+]23CN4CN(CN(C4)C2)C3)cc1,x,n[13.5 µM],x,n,n
CN1C(=O)C(=Cc2ccc(N3CCOCC3)o2)C(=O)N(C)C1=O,n,n,x,16µM,n
O=Cc1cn(Cc2ccccc2[N+](=O)[O-])c2ccccc12,n,1.26µM,x,n,n
CN1C(=O)NC(=O)/C(=C\c2ccc([N+](=O)[O-])o2)C1=O,x,u,x,x,n
Cc1nn(-c2ccccc2)c2c1C(c1ccc3c(c1)OCO3)SCC(=O)N2 (configuration not stated),n,n,n,8.9µM,n
CC/C(=N\Nc1cccc2ccccc12)c1c(O)[nH]c(=O)[nH]c1=O,n,14µM,x,u,n
O=C(CCN1CC2CCC(CC2)C1)c1cccs1,x,0.071µM,x,n,n
Oc1cc(O)c2c(c1)OC(c1cc(O)c(O)c(O)c1)C(O)C2 (configuration not stated),x,u,x,16µM,n
COc1cc2c3cc1Oc1cc(ccc1O)C[C@@H]1c4c(cc(OC)c(O)c4Oc4ccc(cc4)C[C@H]3N(C)CC2)CCN1C,-97,n,x,n,n
COc1cccc(-c2cc(C(F)(F)F)n3nc(C(=O)N4CCC5(CC4)OCCO5)cc3n2)c1,n,13µM,n,11µM,n
COc1ccc(CCNCc2ccncc2)cc1OC,n,13µM,n,n,n
O=C(O)[C@@H](Br)[C@H](Br)C(=O)O,x,n[13.5 µM],x,n,n
CCN(N=O)C(N)=O,x,n,x,n,n
O=C(O)/C=C\c1ccc[c]([Sb])c1,x,n[13.5 µM],x,n,n
OC(c1ccc(Cl)cc1)(c1ccc(Cl)cc1)C(Cl)(Cl)Cl,x,n,x,n,n
SMILES,PNC assembly inh,ALDH1A1 inh,IMPase inh,HPGD inh,IMPase Li inh
CCN(CC)C(=O)c1ccc(NC(=O)CSc2nnnn2-c2cc(OC)ccc2OC)cc1,n,8.9µM,n,8.9µM,n
CCCCCCCCCCCCCCCCOC[C@@H](O)COP(=O)([O-])OCC[N+](C)(C)C,x,n,x,n,n
NS(=O)(=O)c1ccc(-c2ccc([As](=O)(O)O)cc2)cc1,x,n[13.5 µM],x,n,n
COc1ccc(CCN(C)Cc2ccncc2)cc1OC,-91,n,n,n,n
COC(=O)c1ccc(N2C(=O)CC(N3CCC(n4c(=O)[nH]c5ccccc54)CC3)C2=O)cc1 (configuration not stated),n,10µM,n,n,n
N[C@@H]1CCc2cc(O)c(O)cc2C1,x,x,n,x,x
